LYPLA1 inh – LYPLA1 (human) inhibition in PME1 counter-screen; hit rate 0.16% among 320,000; inhibition, % at 5.9 µM; recombinant LYPLA1, FP-Rh probe fluorescence polarization; O75608; AID 2174;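 active = inhibition above the mean of all tested compounds plus 3 SD, set per campaign, cut at about 14% in these data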;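 note: inhibitors block serine hydrolase probe labeling of LYPLA1 so polarization falls; 0% = enzyme with DMSO and 100% = wells lacking LYPLA1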
LYPLA2 counter – blocks human lysophospholipase 2, a PME1 counter-screen | hit rate 0.38% among 320,000 | recombinant LYPLA2, FP-Rh probe fluorescence polarization | inhibition, % at 5.9 µM;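 active = inhibition above the screen-wide mean plus 3 SD, limit set per campaign, cut at about 26% in these data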;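 note: 0% = LYPLA2 with DMSO and 100% = wells lacking LYPLA2 enzyme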
EBNA-1 inhibitor – blocks EBNA-1 binding to DNA; EBNA-1 DNA binding, fluorescence polarization; AID 1950; hit rate 0.34% among 300,000; inhibition, % at 14.8 µM; in the data active = inhibition above about 28%
PAD4 FP inh – PAD4 (human) enzyme inhibition; hit rate 0.41% among 330,000; Q9UM07; inhibition, % at 6.36 µM; recombinant PAD4, RCA probe fluorescence polarization;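 active = percent inhibition above a cutoff equal to the mean of all tested compounds plus 3 SD, cut at about 15% in these data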;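 note: 0% = PAD4 with RCA probe and DMSO and 100% = probe without PAD4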
Target sequence (Q9UM07 whole entry, looked up): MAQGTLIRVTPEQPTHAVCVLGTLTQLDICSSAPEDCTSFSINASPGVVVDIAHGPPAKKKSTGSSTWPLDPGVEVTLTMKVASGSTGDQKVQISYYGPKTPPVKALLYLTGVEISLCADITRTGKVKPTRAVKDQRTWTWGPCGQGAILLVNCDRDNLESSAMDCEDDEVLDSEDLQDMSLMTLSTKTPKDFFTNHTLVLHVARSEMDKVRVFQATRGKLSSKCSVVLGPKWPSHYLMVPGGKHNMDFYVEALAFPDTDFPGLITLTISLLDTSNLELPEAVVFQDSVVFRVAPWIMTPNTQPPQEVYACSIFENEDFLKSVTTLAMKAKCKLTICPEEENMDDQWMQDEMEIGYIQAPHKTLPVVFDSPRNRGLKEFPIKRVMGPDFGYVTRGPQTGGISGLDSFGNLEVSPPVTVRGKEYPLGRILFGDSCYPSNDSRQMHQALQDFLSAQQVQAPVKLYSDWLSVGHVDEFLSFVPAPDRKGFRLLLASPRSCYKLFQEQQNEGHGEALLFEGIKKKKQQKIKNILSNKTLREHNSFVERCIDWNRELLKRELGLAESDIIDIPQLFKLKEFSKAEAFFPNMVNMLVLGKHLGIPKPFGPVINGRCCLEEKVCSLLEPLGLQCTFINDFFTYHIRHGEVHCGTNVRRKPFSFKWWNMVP
GSTO1 inh – blocks human GSTO1 in RBBP9 counter-screen. P78417. recombinant GSTO1, activity-based probe fluorescence polarization. inhibition, % at 5.96 µM. hit rate 1.1% among 300,000. AID 1974;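 active = inhibition above the campaign mean inhibition plus 3 SD, cut at about 35% in these data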;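 note: 0% = GSTO1-1 with DMSO and 100% = wells lacking GSTO1-1 enzyme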
ZTA DNA inh – counter-screen for EBNA-1 inhibitors: inhibitors of Epstein-Barr virus ZTA; P03206; ZTA-DNA binding, fluorescence polarization; inhibition, % at 11 µM; hit rate 0.15% among 320,000; AID 2234; in the data active = inhibition above about 33%
PAD4 FP conf – confirmation of human PAD4 inhibitors; recombinant PAD4, RCA probe fluorescence polarization; shares compounds with PAD4 FP inh; hit rate 28% among 1,200; inhibition, % at 6.36 µM; AID 488796;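 active = mean inhibition across replicates above the hit cutoff set by the earlier primary screen, cut at about 15% in these data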;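 note: inhibitors block active-site labeling by the probe so polarization falls; 0% = PAD4 with probe and DMSO and 100% = probe without PAD4 enzyme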
An asterisk follows results filed as active; · = no result shown. Sampled rows, rich in hits. Any-hit rate of the full collection: about 1.7%.

SMILES	LYPLA1 inh	LYPLA2 counter	EBNA-1 inhibitor	PAD4 FP inh	GSTO1 inh	ZTA DNA inh	PAD4 FP conf
CCn1c2ccccc2c2cc(/C(C)=N/O)ccc21	-0.8	-3.9	1.6	15.9*	6.0	-1.5	-0.4
COC(=O)c1cc(C)nc(Sc2ccccc2N)n1	1.0	3.3	2.9	68.4*	3.0	4.0	77.9*
COc1ccc(CCN2C(=O)CC(Nc3ccc(N4CCOCC4)cc3)C2=O)cc1OC (stereo not drawn)	0.2	6.6	-1.0	19.7*	3.6	11.5	19.4*
CN1CCN(C2=C(NS(=O)(=O)c3cccs3)C(=O)c3ccccc3C2=O)CC1	-1.2	2.7	7.3	-13.6	16.8	15.5	·
c1ccc(COc2cccc(CNCc3cccnc3)c2)cc1	2.2	7.4	3.4	-2.0	-0.8	-3.1	·
Cc1ccc(C2=NN=C(NC(=O)CSc3nc(C)cc(C)n3)SC2)cc1	-7.0	-2.3	9.2	70.7*	2.1	-12.3	67.6*
N#CCCN(C(=O)Cn1nc(C(=O)O)c2ccccc2c1=O)c1ccccc1	-1.1	-1.7	-10.3	103.0*	5.5	-0.8	-0.4
Cc1cccc(N2CCN(C(=O)Cc3ccc(-n4c(=O)[nH]c5ccsc5c4=O)cc3)CC2C)c1 (stereo not drawn)	-1.5	11.2	1.1	-1.7	0.9	6.8	·
CCOC(=O)C1CCCN(S(=O)(=O)c2ccc3c(c2)N(C)C(=O)CC(=O)N3C)C1 (stereo not drawn)	-0.7	-0.1	-2.2	7.5	-42.0	-9.0	·
C(=Nc1ccc(N2CCOCC2)cc1)c1c[nH]c2ccccc12	1.4	4.5	8.2	17.4*	16.0	-13.9	-4.0
CN(C)CCN(Cc1ccccc1)c1ccccn1	0.0	-1.3	-7.8	73.5*	6.2	0.8	6.7
Cc1cc(C)n2nc(SCC(=O)NC3CCCCC3C)nc2n1 (stereo not drawn)	2.0	-1.9	14.9	2.0	-2.3	12.8	·
O=c1[nH]c2ccc(Br)cc2c(-c2ccccc2)c1N1CCOCC1	2.1	4.8	12.8	5.7	4.2	2.8	·
COc1ccc(S(=O)(=O)N(C(C)=O)c2ccc3oc(=O)sc3c2)cc1	-1.6	0.0	-6.7	21.6*	31.8	-0.9	6.5
CCN(CC)c1ccc2c(c1)oc(=O)c1c(Cl)cc(=O)oc12	-1.8	7.2	-0.1	25.8*	24.9	4.4	19.1*
COc1ccc(OC)c(N(C)S(=O)(=O)c2ccc3c(c2)N(C(C)=O)CCO3)c1	-1.3	2.1	0.8	18.4*	2.5	-3.6	-2.4
CC(=O)N1CCN(c2ccc(NC(=O)c3ccc([N+](=O)[O-])cc3Cl)cc2)CC1	-0.7	5.8	4.5	3.6	-0.5	-1.0	·
O=C(CSc1nnc(NC(=O)c2ccc3c(c2)OCO3)s1)NCc1ccco1	-1.2	-4.2	-5.2	-0.9	-9.8	1.0	·
COc1ccc(NS(=O)(=O)c2ccc3c(c2)N(C(C)=O)CCO3)c(OC)c1	-3.5	-1.3	3.9	-0.9	-1.1	-10.8	·
COC/C=C/C1=CC2=CC(=O)C(C)(OC(=O)c3cnc4ccccc4n3)C(=O)C2=CN1CC1CC1 (stereo not drawn)	0.2	1.8	-0.7	23.8*	21.7	3.5	3.2
O=C(Nc1ccc(Nc2ccccc2)cc1)c1ccccc1	-0.7	-3.7	-0.3	46.5*	3.4	9.2	-0.1
O=C(Nc1nc(-c2ccc(S(=O)(=O)N3CCOCC3)cc2)cs1)c1ccccc1	-29.6	-36.9	3.1	15.1*	-13.7	6.4	19.2*
O=C(O)CSc1c2ccccc2cc2ccccc12	0.7	1.1	14.9	23.4*	2.1	-4.1	20.5*
CC(C)C(NC(=O)c1ccc(Cl)cc1)C(=O)NCC1CCCO1 (stereo not drawn)	-0.2	-1.4	-1.7	-1.0	4.9	-7.3	·
O=C1C(Nc2ccccc2)=C(NS(=O)(=O)c2ccccc2)C(=O)c2ccccc21	-1.3	7.5	5.4	-4.2	2.5	13.9	·
CC1c2ccccc2N(NC(=O)Cc2ccccc2)C1C (stereo not drawn)	-2.4	-3.2	0.2	0.1	-2.5	13.1	·
Cc1ccc(C2=NN=C(NC(=O)CSc3nnc4c5ccccc5n(C)c4n3)SC2)cc1	-9.8	-12.3	8.4	22.9*	-0.3	25.5	36.7*
